In PubChem BioAssay AID651598 (Sanford-Burnham Center for Chemical Genomics, 2012):
Where “and” joins values, the source holds several entries; their conditions need not be identical. Equal values may be shown once.

biological target: C-X-C chemokine receptor type 6 (Homo sapiens) (UniProt O00574); assay: apelin receptor (APJ) antagonists, SAR follow-up, counter-screen for CXCR6 antagonist project, cell-based, beta-arrestin, DiscoveRx, panel, CHO-K1 (AID 651598); details: CHO-K1 PathHunter beta-arrestin luminescence, antagonist mode; run 2, at 80 µM (top of the series)
Sequence (O00574 whole entry, looked up): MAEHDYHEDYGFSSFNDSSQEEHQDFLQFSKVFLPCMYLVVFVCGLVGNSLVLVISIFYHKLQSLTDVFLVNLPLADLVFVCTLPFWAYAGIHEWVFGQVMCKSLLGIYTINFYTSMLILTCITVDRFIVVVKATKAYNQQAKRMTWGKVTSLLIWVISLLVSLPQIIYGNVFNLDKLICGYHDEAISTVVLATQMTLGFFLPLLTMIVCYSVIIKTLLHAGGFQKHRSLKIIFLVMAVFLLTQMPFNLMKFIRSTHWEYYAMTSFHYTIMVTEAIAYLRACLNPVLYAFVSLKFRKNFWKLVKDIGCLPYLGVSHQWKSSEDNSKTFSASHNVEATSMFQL

Row | SMILES | inhibition
1 | COc1cc(C(=O)NC2CC3CCCC(C2)N3CC(=O)Nc2ccccc2)cc(OC)c1OC (stereo not drawn) | 88.2% and 52.1% and 24.9%
2 | COc1cc(C(=O)NC2CCN(CC(=O)Nc3ccccc3)CC2)cc(OC)c1OC | 25.1%
3 | COc1cc(C(=O)NC2CC3CCC(C2)N3CC(=O)Nc2ccccc2)cc(OC)c1OC (stereo not drawn) | 48.5% and 18.7%
